About 79,000 compounds went through this panel and 15% of them were active in at least one assay; those are over-represented in the sample as a whole. A number with no mark means an inactive call. Active and inactive are the calls of the source. Rule as the data show it: active = growth inhibition above about 70%; inactive = the rest.
Test: NCI Yeast Anticancer Drug Screen. Data for the sgs1 mgt1 strain (AID 161);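 also: 0% = growth of cultures given vehicle only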
Settings: S. cerevisiae sgs1 mgt1 strain, at 50.0 µM, stronger effect = higher value
In short: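 Mutant yeast exposed to compound; growth scored against vehicle-only wells.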

Row | SMILES | growth inhibition
1 | N#CNC(=Nc1ccccc1)[N](C#N)[Sn]([c]1ccccc1)([c]1ccccc1)[c]1ccccc1 | 99.2% (active)
2 | Cc1cc(Br)cc(C)c1NC(=O)C(=O)CC(=O)c1sc(-n2nc(-c3ccccc3)cc2-c2ccccc2)nc1C | -32.5%
3 | COc1ccccc1C1c2cc3c(cc2OC(O)(CO)C1C(=O)O)OCO3 (stereo not given) (tested in a mixture with another compound) | -15.3%
4 | N/C(=N\OC(=O)Nc1ccc(CSc2ccc(Cl)cc2)o1)c1ccccn1 | -14.1%
5 | COc1cc2c(c(O)c1OC)C(=O)[C@@H]1CCC(=O)N1C2c1ccccc1 (stereo not given in full) | 19.4%
6 | CC(C)OC(=O)N1CCCC1 | 6.05%
7 | COC1=CC(=O)c2ccccc2C1(CCC=C(C)C)C1=NC(C)(C)CO1 (stereo not given) | 7.75%
8 | CC(C#N)(CCl)OS(=O)(=O)CCCl (stereo not given) | 6.4%
9 | COc1ccc(C(C)Nc2cc(OC)c(OC)c(OC)c2)cc1 (stereo not given) | -3.15%
10 | c1cc2c3c(c1)ccc1ccc4cccc(c4c13)O2 | -24.2%
11 | CCCCCCCN1C=CCC(S(=O)(=O)N2CCOCC2)=C1 | -11.4%
12 | O=c1c2cc([N+](=O)[O-])ccc2sc2ccsc12 | -4.95%
13 | COc1cc([C@@H]2c3cc4c(cc3[C@](C)(O)[C@H]3COC(=O)[C@H]23)OCO4)cc(OC)c1OC | 14.1%
14 | CC(C)(/C=N\O)NO | 0.4%
15 | CN(C)c1nc(OC2C(C3COC(C)(C)O3)OC3OC(C)(C)OC32)nc(N(C)C)n1 (stereo not given) | 9.65%
16 | CSc1c(S(C)=O)[nH]c2cc(Br)cc(Br)c12 (stereo not given) | 88.7% (active)
17 | Cc1ccc2cccc(CCOC(=O)c3ccc([N+](=O)[O-])cc3)c2c1 | -15.3%
18 | CCOc1ccc(N=Cc2cc(Br)ccc2O)cc1 | 1.5%
19 | CCOC(=O)C1(c2ccccc2)CCNC(=O)CC1 (stereo not given) | 16.2%
20 | CN(C)Cc1cc(N=Nc2ccccc2Cl)cc(CN(C)C)c1O | -9.25%

Row | SMILES | growth inhibition
21 | CN(/N=C\c1ccc2ccccc2c1)C1=NCCCCN1 | -27.6%
22 | Cc1cccc(-c2c3ccccc3cc3ccccc23)c1 | 7.55%
23 | CCOC(=O)C1=C(Nc2ccc(Cl)cc2Cl)OC/C1=N\NS(=O)(=O)c1ccc(C)cc1 | 1.2%
24 | COc1cc2c(C)cc(=O)oc2c(OCC(O)CN2CCCC2)c1OC (stereo not given) | -5.75%
25 | CCOC(=O)C(C(=O)OCC)C(C(=O)OCC)(C(=O)OCC)C(C(=O)OCC)C(=O)OCC | 1.85%
26 | Nc1ccnc2n[nH]nc12 | -19.1%
27 | CC1(N)CCC(C(C)(C)N)CC1 (stereo not given) | 10.8%
28 | CC1=C(CCC(C)CO)OC2CC3C4CC=C5CC(O)CCC5(C)C4CCC3(C)C12 (stereo not given) | 43.4%
29 | C/C(CC(=O)Nc1ccccn1)=N\c1ccccn1 | -6.6%
30 | O=C(/C=C/c1ccc2c(c1)OCO2)NCc1ccco1 | -19.6%
31 | O=c1[nH]c(=S)[nH]c2[nH]ccc12 | -19.6%
32 | Cc1cnc2c(C)ccc([N+](=O)[O-])c2c1NCCCN(C)C | 12.7%
33 | CCCC1(CCC)NC(=O)N(CC(N)=O)C1=O | -9.5%
34 | COC(=O)c1nn(-c2ccccc2)c2nc3ccccc3c-2c1C(=O)OC | 31%
35 | O=C1OCc2cccc3c2-c2c1cccc2C(=O)OC3 | -4.8%
36 | CC(C)/C=C1\CCC(CN2CCCC2)C1=O (stereo not given) | 48.5%
37 | NCCn1ccnc1 | -1.75%
38 | S=C1SCN(c2ccc3c(c2)OCO3)CN1c1ccc2c(c1)OCO2 | 20.9%
39 | O=C(/C=C/c1ccccc1)Nc1ccc([N+](=O)[O-])cc1Cl | 12%
40 | CCC(=O)OCCCCCCOC(=O)CC | 12.5%

Test: NCI Yeast Anticancer Drug Screen. Data for the cln2 rad14 strain (AID 165);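 also: 0% = growth equal to vehicle treated cultures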
Settings: S. cerevisiae cln2 rad14 strain, at 50.0 µM, stronger effect = higher value
In short: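 Each compound was tested on cln2 rad14 yeast. Inhibition of growth was calculated against vehicle-exposed controls.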

Row | SMILES | growth inhibition
41 | N#CNC(=Nc1ccccc1)[N](C#N)[Sn]([c]1ccccc1)([c]1ccccc1)[c]1ccccc1 | 98.7% (active)
42 | Cc1cc(Br)cc(C)c1NC(=O)C(=O)CC(=O)c1sc(-n2nc(-c3ccccc3)cc2-c2ccccc2)nc1C | 28.5%
43 | COc1ccccc1C1c2cc3c(cc2OC(O)(CO)C1C(=O)O)OCO3 (stereo not given) (tested in a mixture with another compound) | -14%
44 | N/C(=N\OC(=O)Nc1ccc(CSc2ccc(Cl)cc2)o1)c1ccccn1 | 10.8%
45 | COc1cc2c(c(O)c1OC)C(=O)[C@@H]1CCC(=O)N1C2c1ccccc1 (stereo not given in full) | 13.1%
46 | CC(C)OC(=O)N1CCCC1 | -20%
47 | COC1=CC(=O)c2ccccc2C1(CCC=C(C)C)C1=NC(C)(C)CO1 (stereo not given) | 5.65%
48 | CC(C#N)(CCl)OS(=O)(=O)CCCl (stereo not given) | 16.9%
49 | COc1ccc(C(C)Nc2cc(OC)c(OC)c(OC)c2)cc1 (stereo not given) | 5.5%
50 | c1cc2c3c(c1)ccc1ccc4cccc(c4c13)O2 | -0.7%
51 | CCCCCCCN1C=CCC(S(=O)(=O)N2CCOCC2)=C1 | 3.85%
52 | O=c1c2cc([N+](=O)[O-])ccc2sc2ccsc12 | -2.85%
53 | COc1cc([C@@H]2c3cc4c(cc3[C@](C)(O)[C@H]3COC(=O)[C@H]23)OCO4)cc(OC)c1OC | 22.8%
54 | CC(C)(/C=N\O)NO | 13.6%
55 | CN(C)c1nc(OC2C(C3COC(C)(C)O3)OC3OC(C)(C)OC32)nc(N(C)C)n1 (stereo not given) | 26%
56 | CSc1c(S(C)=O)[nH]c2cc(Br)cc(Br)c12 (stereo not given) | 71.6% (active)
57 | Cc1ccc2cccc(CCOC(=O)c3ccc([N+](=O)[O-])cc3)c2c1 | -19.1%
58 | CCOc1ccc(N=Cc2cc(Br)ccc2O)cc1 | -0.5%
59 | CCOC(=O)C1(c2ccccc2)CCNC(=O)CC1 (stereo not given) | -14.1%
60 | CN(C)Cc1cc(N=Nc2ccccc2Cl)cc(CN(C)C)c1O | -14.3%

Row | SMILES | growth inhibition
61 | CN(/N=C\c1ccc2ccccc2c1)C1=NCCCCN1 | -37%
62 | Cc1cccc(-c2c3ccccc3cc3ccccc23)c1 | -3.1%
63 | CCOC(=O)C1=C(Nc2ccc(Cl)cc2Cl)OC/C1=N\NS(=O)(=O)c1ccc(C)cc1 | -8.6%
64 | COc1cc2c(C)cc(=O)oc2c(OCC(O)CN2CCCC2)c1OC (stereo not given) | 1.35%
65 | CCOC(=O)C(C(=O)OCC)C(C(=O)OCC)(C(=O)OCC)C(C(=O)OCC)C(=O)OCC | -3.55%
66 | Nc1ccnc2n[nH]nc12 | -9.05%
67 | CC1(N)CCC(C(C)(C)N)CC1 (stereo not given) | -30.3%
68 | CC1=C(CCC(C)CO)OC2CC3C4CC=C5CC(O)CCC5(C)C4CCC3(C)C12 (stereo not given) | 9.95%
69 | C/C(CC(=O)Nc1ccccn1)=N\c1ccccn1 | -0.35%
70 | O=C(/C=C/c1ccc2c(c1)OCO2)NCc1ccco1 | -5.8%
71 | O=c1[nH]c(=S)[nH]c2[nH]ccc12 | -1.1%
72 | Cc1cnc2c(C)ccc([N+](=O)[O-])c2c1NCCCN(C)C | 2.45%
73 | CCCC1(CCC)NC(=O)N(CC(N)=O)C1=O | -20.6%
74 | COC(=O)c1nn(-c2ccccc2)c2nc3ccccc3c-2c1C(=O)OC | 18.5%
75 | O=C1OCc2cccc3c2-c2c1cccc2C(=O)OC3 | 16.2%
76 | CC(C)/C=C1\CCC(CN2CCCC2)C1=O (stereo not given) | 44.5%
77 | NCCn1ccnc1 | -19.8%
78 | S=C1SCN(c2ccc3c(c2)OCO3)CN1c1ccc2c(c1)OCO2 | -0.6%
79 | O=C(/C=C/c1ccccc1)Nc1ccc([N+](=O)[O-])cc1Cl | -1.95%
80 | CCC(=O)OCCCCCCOC(=O)CC | -15%
